{"source": "PubChem BioAssay (NCI)", "note": "The panel holds about 83,000 compounds, 20% with a hit somewhere; the sample as a whole holds those more often.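 Assay: single dose, 48 h. Readout: percent growth (0 = no net growth; negative = cell death). Active: <10.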 Unmarked numbers belong to inactive results. Active and inactive are the calls of the source.", "data": [{"test_system": "SK-MEL-5 melanoma", "test": "NCI-60 one-dose screen, 48 h (100 = growth as untreated, 0 = no growth, -100 = all killed)", "conditions": "10 µM unless noted", "values": [{"smiles": "COCCn1cc(-c2csc(-c3c[nH]c4ccccc34)n2)c2cccnc21", "growth": "8.9% (active)"}, {"smiles": "CCN(CC)c1ccc(-c2cc(-c3cc(OC)c(OC)c(OC)c3)nc(N3CCC(O)CC3)c2C#N)cc1", "growth": "-99.4% (active)"}, {"smiles": "CN1C(=O)/C(=C/c2ccc(C(=O)Nc3ncc(Cc4cccc(C(F)(F)F)c4)s3)cc2)SC1=S", "growth": "7.19% (active)"}, {"smiles": "Nc1ncnc2c1N=C(c1ccc(Cl)cc1)CC(c1cccc(Nc3ccnc4cc(Cl)ccc34)c1)N2", "note": "(stereo not given)", "growth": "61.9%"}, {"smiles": "COCCn1cc(-c2nc(-c3cc4cccnc4n3C)cs2)c2ccccc21", "growth": "2.5% (active)"}, {"smiles": "COC(=O)[C@]1(C)CCC[C@]2(C)[C@H]3C[C@@H]4[C@H]5[C@@H]6CC/C(=N\\OCC/C(N)=N/O)[C@H]5[C@@]3(CC[C@H]21)CC4(C(C)C)O6", "growth": "73.2%"}, {"smiles": "Cc1cccc(-c2nc(C(C)C)sc2-c2ccnc(NCCCNS(=O)(=O)c3ccc(Cl)cc3)c2)c1", "growth": "87.6%"}, {"smiles": "O=C(/C=C/C12c3ccccc3C(c3ccccc31)C1C(=O)NC(=O)C12)c1ccc(Cl)cc1Cl", "note": "(stereo not given)", "growth": "36.8%"}, {"smiles": "CC(C)(C)CC(C)(C)Nc1c(-c2c(O)c3ccccc3oc2=O)nc2sc3ccccc3n12", "growth": "42%"}, {"smiles": "CN(C)CCC(CCN(C)C)(C(=O)O)c1ccccc1", "growth": "102%"}, {"smiles": "Cn1c(=O)[nH]c(=O)c2nc3c(nc21)-c1ccccc1C3=O", "growth": "98.5%"}, {"smiles": "C=C(c1ccc(C(=O)O)c(F)c1)c1cc2c(cc1C)C(C)(C)CCC2(C)C", "growth": "74%"}, {"smiles": "C=C1C(=O)O[C@H]2[C@H]1CC/C(COC(=O)C(=O)c1c[nH]c3ccc(Cl)cc13)=C\\CC[C@@]1(C)O[C@@H]21", "growth": "-97.6% (active)"}, {"smiles": "N#Cc1c(-c2ccc(Br)cc2)nc2c(N=Nc3ccc(S(N)(=O)=O)cc3)c(N)nn2c1N", "growth": "45.8%"}, {"smiles": "CCN(CC)CCN1C(=O)c2c(c3c4ccccc4[nH]c3c3ccc4ccccc4c23)C1=O", "growth": "-23% (active)"}, {"smiles": "O=C(/C=C/c1ccccc1)N(C1CCCCC1)C1CCCCC1", "growth": "89.9%"}, {"smiles": "CC1(C)CC[C@]2(CO)CC[C@]3(C)[C@](O)([C@H](O)C[C@@H]4[C@@]5(C)CCCNC(C)(C)[C@@H]5CC[C@]43C)[C@@H]2C1", "growth": "96.8%"}, {"smiles": "Nc1nc(N(Cc2ccccc2)c2ccccc2)c2cn[nH]c2n1", "growth": "44.6%"}, {"smiles": "CN1CC(c2ccc(Br)cc2)C(C(=O)c2ccc(Br)cc2)C12C(=O)Nc1ccccc12", "note": "(stereo not given)", "growth": "94.2%"}, {"smiles": "Nc1nc(C(=O)N/N=C/c2ccc(F)cc2)nn1-c1ccc(S(N)(=O)=O)cc1", "growth": "107%"}, {"smiles": "COc1ccc(-c2nc(SCC(=O)Nc3nc4ccc(C)cc4s3)[nH]c(=O)c2C#N)cc1OC", "growth": "97.7%"}, {"smiles": "CNC(=O)NCC1OC(n2cnc3c(NC(=O)Nc4ccccc4)ncnc32)C2OC(=O)CC12", "note": "(stereo not given)", "growth": "110%"}, {"smiles": "COc1ccc(NC(=O)c2ccc(Nc3ncnc4c3cnn4-c3cccc(F)c3)cc2)cc1", "growth": "98.4%"}, {"smiles": "CC(C)NS(=O)(=O)/N=C1\\NC(=O)NC1=C(Cl)Cl", "growth": "92.8%"}, {"smiles": "Cc1ccc2cnc(N)c(C#Cc3cc(C(=O)Nc4ccc(CN5CCN(C)CC5)c(C(F)(F)F)c4)cnc3C)c2c1", "growth": "26.8%"}, {"smiles": "Cc1nn(-c2ccc([N+](=O)[O-])cc2)c2ncnc(N/N=C/c3ccccc3O)c12", "growth": "-42% (active)"}, {"smiles": "CC(C)(C)OC(=O)CN1CCc2c(sc3ncnc(N4CCN(c5ccc(F)cc5)CC4)c23)C1", "growth": "92%"}, {"smiles": "COC(=O)[C@@]1(C)CC[C@]2(C)CC[C@]3(C)C4=CC=C5C(=CC(=O)C(O)=C5C)[C@]4(C)[C@@H](O)C[C@@]3(C)[C@@H]2C1", "growth": "60.7%"}, {"smiles": "Cc1cc(Cl)nc(N2CCN(CCNc3ccnc4cc(Cl)ccc34)CC2)n1", "growth": "-45.2% (active)"}, {"smiles": "Cc1ccc(C)c2c1sc1nc(N3CCOCC3)c(C#N)c(=O)n12", "growth": "88.5%"}, {"smiles": "COc1ccc2c(c1)CC[C@@H]1[C@@H]2CC[C@]2(C)c3c(cc(C#N)c4c3sc3ccccc34)C[C@@H]12", "growth": "95.9%"}, {"smiles": "C=C1C(=O)O[C@H]2[C@H]1CC/C(COC(=O)NCc1ccc(Cn3c(=O)sn(-c4ccc(I)cc4)c3=O)cc1)=C\\CC[C@@]1(C)O[C@@H]21", "growth": "98.3%"}, {"smiles": "O=C(O)CC(C(=O)O)/C(=C\\c1ccccc1)c1ccccc1", "note": "(stereo not given)", "growth": "94.8%"}, {"smiles": "CCN(CC)CCOc1ccc(Nc2ncc3cc(-c4c(Cl)cccc4Cl)c(=O)n(CCOC)c3n2)cc1", "growth": "13.6%"}, {"smiles": "O=C(c1ccc(Br)cc1)C(Br)C(c1ccc(Cl)cc1)C(c1ccccc1)[N+](=O)[O-]", "note": "(stereo not given)", "growth": "86.6%"}, {"smiles": "CN1CCOCCN(C)Cc2ccc3ccc(cc3c2)CN(C)CCOCCN(C)Cc2ccc3ccc(cc3c2)C1", "growth": "99.4%"}, {"smiles": "COc1ccc(CN2C(=O)OC(C)(COC(C)=O)C2=O)cc1", "note": "(stereo not given)", "growth": "101%"}, {"smiles": "CN(C)c1ccc(/C=N\\NC(=O)c2ccc3nc(-c4ccc(Cl)cc4)[nH]c3c2)cc1", "growth": "89%"}, {"smiles": "COCCn1cc(-c2csc(-c3c[nH]c4ccc(F)cc34)n2)c2cccnc21", "growth": "1.53% (active)"}, {"smiles": "C/C(Cc1ccc(Cl)cc1)=C(\\c1ccc(OCCN2CCCCCC2)cc1)c1ccc(OC(=O)c2ccccc2)cc1", "growth": "35.3%"}]}]}
